Screening results: PubChem, National Center for Advancing Translational Sciences (NCATS)
Rows were chosen to be rich in hits. Some 2.4% of all compounds tested hit in one or more screens of this group.
D2 antagonist: antagonizes the human D2 dopamine receptor; P14416; inhibition, % at 10 µM; AID 485344; HEK293 TREx D2 cells, calcium flux, dopamine EC80; actives 2% (n = 340,000); in the data active = inhibition above about 30%; inactive = below that, where a call was filed; also: 0% is about no effect
Target sequence (P14416 whole entry, looked up): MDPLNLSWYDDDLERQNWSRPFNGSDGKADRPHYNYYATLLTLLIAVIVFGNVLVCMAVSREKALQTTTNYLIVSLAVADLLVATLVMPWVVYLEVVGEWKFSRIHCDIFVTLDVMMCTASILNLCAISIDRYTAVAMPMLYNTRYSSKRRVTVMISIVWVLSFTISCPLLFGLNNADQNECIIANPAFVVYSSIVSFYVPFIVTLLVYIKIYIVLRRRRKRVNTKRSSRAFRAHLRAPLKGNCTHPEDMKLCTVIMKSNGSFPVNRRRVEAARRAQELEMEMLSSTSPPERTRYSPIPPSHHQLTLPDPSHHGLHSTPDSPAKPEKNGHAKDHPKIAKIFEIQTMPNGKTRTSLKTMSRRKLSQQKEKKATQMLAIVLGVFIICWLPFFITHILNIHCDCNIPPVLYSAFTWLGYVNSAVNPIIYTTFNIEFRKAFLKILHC
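Tetracycline-induced HEK293 TREx cells expressing D2 receptor forced-coupled to calcium signalling, loaded with no-wash calcium dye. Compounds added and calcium flux read 180 s, then dopamine added at EC80 and read a further 180 s.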
D2 ag-1: activates the human D2 dopamine receptor | P14416 | HEK293 T-REx D2 cells, calcium flux agonist mode | activation, % at 2 µM | actives 0.53% (n = 340,000);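 active = activation over 3 SD above normal in the single-dose calcium agonist read, cut at about 30% in these data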; also: 0% is about no effect
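Tetracycline-induced HEK293 T-REx cells with force-coupled D2 receptor, plated overnight at 30 C, loaded with no-wash calcium dye. After a 10 s baseline, compound was pin-added and calcium flux read kinetically for 180 s; calcium rises flagged agonists.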
D2 PAM-1: D2 dopamine receptor (human) potentiation; P14416; HEK293 T-REx D2, calcium flux, EC20 dopamine potentiation; potentiation, % at 10 µM; actives 0.34% (n = 340,000); AID 485347;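 active = potentiation over 3 SD above the plate norm, cut at about 30% in these data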; also: 0% is about no effect
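Cells plated with tetracycline inducer and held overnight at 30 C; calcium dye loaded 30–90 min at room temperature; baseline taken, compound added and read 180 s; EC20 dopamine then added and read 180 s.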
D2 PAM-2: positive allosteric modulators of human D2 dopamine receptor. DiscoveRx D2 beta-arrestin cells, luminescence, 90 min; 100% = 57 uM dopamine signal. potentiation, % (test concentration not listed). actives 0.23% (n = 360,000); in the data active = potentiation above about 50%; inconclusive = mostly about 30% to 49%
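PathHunter D2 cells, attached overnight at 37 deg C, received compound in DMSO plus dopamine at EC20 (50 nM final) for 90 min at 37 deg C. Beta-arrestin recruitment was read as luminescence after 1 h with detection reagent at ambient temperature.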
D2 ag-2: activates the human D2 dopamine receptor; activation, % (test concentration not listed); P14416; actives 0.084% (n = 360,000); DiscoveRx PathHunter D2 beta-arrestin, luminescence, 90 min; 100% = 57 uM dopamine signal; AID 624465; in the data active = activation above about 40%; inconclusive = between about 15% and that limit
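DiscoveRx PathHunter D2 beta-arrestin cells (2,100/well) attached overnight, then compound-stimulated 90 min at 37 C in HBSS/10 mM HEPES/0.1% Tween-20 buffer; beta-galactosidase complementation read by luminescence after 1 h at ambient temperature. Dopamine 57 uM final (EC100) as control.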
Numbers without * were called inactive; ! = not confirmed by another sample.

Results for O=C1c2ccccc2NC2CCCCCN12 (stereo unspecified) ?
D2 antagonist: 0; D2 ag-1: -1; D2 PAM-1: 30*; D2 PAM-2: -16; D2 ag-2: 1

How did O=C(NCc1ccncc1)c1cn(-c2ccccc2)nc1-c1cccnc1 do in these assays?
D2 antagonist: 14; D2 ag-1: -1; D2 PAM-1: -16; D2 PAM-2: 23; D2 ag-2: -2

What do the screens show for `CN1CCN(c2ncnc3c2ncn3[C@H]2CN(Cc3cccs3)C[C@@H](CO)O2)CC1`?
D2 PAM-2: -10; D2 ag-2: -6

How did O=[N+]([O-])c1ccc(OCCN2CCNCC2)cc1 do in these assays?
D2 antagonist: 32*; D2 ag-1: 1; D2 PAM-1: -3; D2 PAM-2: -7; D2 ag-2: -2

Results for Cc1ccccc1CS(=O)(=O)CCC(=O)NCCCN1CCN(c2ccccc2F)CC1 ?
D2 antagonist: 55*; D2 ag-1: 43*; D2 PAM-1: -25; D2 PAM-2: -28; D2 ag-2: 5

How did c1ccc(Cc2nnc3sc(-c4cccs4)nn23)cc1 do in these assays?
D2 antagonist: 73*; D2 ag-1: -1; D2 PAM-1: -10; D2 PAM-2: 1; D2 ag-2: -2

What do the screens show for `Clc1ccc(/C=N/Nc2nnc(-c3ncc[nH]3)c3ccccc23)cc1`?
D2 antagonist: 70*; D2 ag-1: 0; D2 PAM-1: -18; D2 PAM-2: -17; D2 ag-2: -4

Results for O=S1(=O)N=C(N/N=C/c2ccc(Br)o2)c2ccccc21 ?
D2 antagonist: 7; D2 ag-1: 0; D2 PAM-1: -6; D2 PAM-2: 4; D2 ag-2: 0

How did CC(=O)Nc1ccc(S(=O)(=O)NC2(C(F)(F)F)NC(=O)N(C3CCCC3)C2=O)cc1 (stereo unspecified) do in these assays?
D2 antagonist: 1; D2 ag-1: -2; D2 PAM-1: 33*; D2 PAM-2: 3; D2 ag-2: 0

How did CCc1ccc2[nH]c(=O)c(C(c3nnnn3Cc3ccc(OC)cc3)N3CCOCC3)cc2c1 (stereo unspecified) do in these assays?
D2 antagonist: -6; D2 ag-1: 0; D2 PAM-1: 3; D2 PAM-2: -8; D2 ag-2: -3

Results for CC1CCN(C(=O)CCc2ccc(Oc3cc([N+](=O)[O-])cc([N+](=O)[O-])c3)cc2)CC1 ?
D2 PAM-2: 84*; D2 ag-2: inconclusive

What do the screens show for `O=C(CC(c1cccs1)N1Cc2ccccc2C1=O)Nc1cccc(F)c1` (stereo unspecified)?
D2 ag-1: -1; D2 PAM-1: 7

Results for O=C(N/N=C/C(Br)=C\c1ccccc1)c1ccc2nc[nH]c2c1 ?
D2 antagonist: 34*; D2 ag-1: 1; D2 PAM-1: 9; D2 PAM-2: -9; D2 ag-2: -3

Results for CSc1ccc(CCNC(=O)c2cc3cc(S(=O)(=O)N4CCCCC4)ccc3n2C)cc1 ?
D2 PAM-1: -8

Results for CCOC(=O)c1ccc(NC(=O)CSC2=NC(=O)C(CC)C(=O)N2)cc1 (stereo unspecified) ?
D2 antagonist: 47*; D2 ag-1: 1; D2 PAM-1: 4; D2 PAM-2: -14; D2 ag-2: -3

What do the screens show for `CC(=O)Nc1ccc(S(=O)(=O)N2CCN(CC(=O)N3CCOCC3)CC2)cc1`?
D2 antagonist: 37*; D2 ag-1: 1; D2 PAM-1: -3; D2 PAM-2: -13; D2 ag-2: -4

What do the screens show for `CCCOC(=O)Nc1nnc(CCC)s1`?
D2 antagonist: 44*; D2 ag-1: 1; D2 PAM-1: -15; D2 PAM-2: -8; D2 ag-2: -2

Results for COc1ccc(Cc2noc(-c3ccccc3)n2)cc1OC ?
D2 antagonist: 33*; D2 ag-1: 2; D2 PAM-1: 1; D2 PAM-2: -2; D2 ag-2: 0

What do the screens show for `CC(=O)Nc1sc(N/N=C\c2ccco2)nc1-c1cccs1`?
D2 antagonist: 9; D2 ag-1: 1; D2 PAM-1: -10; D2 PAM-2: 78*; D2 ag-2: inconclusive

How did COC(=O)c1cc(NC(=O)/C=C/c2ccccc2)ccc1O do in these assays?
D2 antagonist: -17; D2 ag-1: 0; D2 PAM-1: 8

Results for CCCc1nnc(NC(=O)CCS(=O)(=O)c2ccccc2)s1 ?
D2 antagonist: -16; D2 ag-1: 0; D2 PAM-1: 32*; D2 PAM-2: -4; D2 ag-2: 0

Results for COc1ccc(-c2cn[nH]c2-c2ccc(OCc3ccc(F)cc3)cc2O)cc1OC ?
D2 antagonist: 45*; D2 ag-1: -1; D2 PAM-1: -11; D2 PAM-2: -10; D2 ag-2: 3

How did CC(C)c1ccc(NC(=O)c2cc(S(=O)(=O)NC3CCCCC3)ccc2F)cc1 do in these assays?
D2 PAM-1: 15

What do the screens show for `O=C(NC(=S)NNC(=O)c1ccc(Cl)cc1Cl)c1cccnc1`?
D2 antagonist: -1; D2 ag-1: 1; D2 PAM-1: 1; D2 PAM-2: -28; D2 ag-2: 2

What do the screens show for `CN(Cc1ccccc1)S(=O)(=O)c1cc(Br)cc2c1N(C(=O)C1CC1)CC2`?
D2 ag-1: -1; D2 PAM-1: 4

Results for O=C(Nc1sc2c(c1C(=O)O)CCC2)c1ccco1 ?
D2 antagonist: 4; D2 ag-1: 0; D2 PAM-1: 5; D2 PAM-2: -1; D2 ag-2: 1

What do the screens show for `O=C(CCc1ccc(O)c(O)c1)N/N=C/c1ccc2c(c1)OCO2`?
D2 antagonist: 42*; D2 ag-1: 19; D2 PAM-1: 2; D2 PAM-2: -1; D2 ag-2: inconclusive

How did CCn1cc(C(=O)N2CCc3ccccc3C2)c(=O)c2cc(S(=O)(=O)N3CCCCC3)ccc21 do in these assays?
D2 antagonist: -14; D2 ag-1: 68*; D2 PAM-1: -21

How did Cc1ccc(C(=O)N2CCC(C(=O)c3ccc(F)cc3)CC2)cc1 do in these assays?
D2 PAM-2: -20; D2 ag-2: -2

How did CC(C)c1nnc(N2C(=O)C(O)=C(C(=O)c3cccs3)C2c2ccccc2)s1 (stereo unspecified) do in these assays?
D2 antagonist: 48*; D2 ag-1: 166*; D2 PAM-1: 3; D2 PAM-2: -2; D2 ag-2: -2

How did COc1cc(C)cc2oc(=O)c(CC(=O)NCCc3ccc(Cl)cc3)c(C)c12 do in these assays?
D2 ag-1: -1; D2 PAM-1: 5

Results for CC1CCc2c(sc(NC(=O)C3c4ccccc4Oc4ccccc43)c2C#N)C1 (stereo unspecified) ?
D2 PAM-1: 8

Results for CC1CCN(CCCn2c(=S)[nH]c3ccccc3c2=O)CC1 ?
D2 antagonist: 22; D2 ag-1: 0; D2 PAM-1: -18; D2 PAM-2: -42; D2 ag-2: -3
